ALDH1A1 inh: inhibitors of human aldehyde dehydrogenase 1A1. P00352. Purified ALDH1A1, NADH fluorescence, propionaldehyde substrate. Potency, µM (doses to about 75.3 µM), inactives show at the top dose activity, negative = inhibition, most hits filed as inhibitors. 220,000 compounds, 7.3% hits;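 further: potency means the concentration at half of the fitted maximal effect; plate controls were no enzyme wells and a reference inhibitor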
Target sequence (P00352 whole entry, looked up): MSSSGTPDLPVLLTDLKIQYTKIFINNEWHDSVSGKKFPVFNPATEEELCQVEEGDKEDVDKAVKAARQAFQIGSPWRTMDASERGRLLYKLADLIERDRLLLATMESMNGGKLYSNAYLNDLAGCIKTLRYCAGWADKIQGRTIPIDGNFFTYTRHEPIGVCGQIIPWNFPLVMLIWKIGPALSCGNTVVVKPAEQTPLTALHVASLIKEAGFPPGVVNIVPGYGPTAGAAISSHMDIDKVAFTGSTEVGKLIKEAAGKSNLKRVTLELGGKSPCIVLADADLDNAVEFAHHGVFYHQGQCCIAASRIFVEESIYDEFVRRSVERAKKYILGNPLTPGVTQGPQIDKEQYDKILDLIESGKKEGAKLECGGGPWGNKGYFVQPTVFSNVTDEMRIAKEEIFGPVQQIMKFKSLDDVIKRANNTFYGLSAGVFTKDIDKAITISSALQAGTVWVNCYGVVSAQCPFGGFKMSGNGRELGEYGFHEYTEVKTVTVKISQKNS
HPGD inh: HPGD (human) dehydrogenase inhibition; Potency, µM, without a hit: top-dose activity change, negative = inhibition, usual class: inhibitors; purified HPGD, NADH fluorescence kinetic, PGE2 substrate; 150,000 compounds, 4.3% hits; AID 894; further: potency means the concentration at half of the fitted maximal effect
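NADH formation kinetics: reaction with 30 uM PGE2 and 1 mM NAD+ (final), 20 nM enzyme, Tris-HCl pH 8 with Tween 20, after 15 min compound preincubation at room temperature. Fluorescence change, last versus first of five reads.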
PNC assembly inh: blocks assembly of the perinucleolar compartment | PC3M PTB-GFP, PNC prevalence imaging, 16 h; active compounds read low | activity change (PNC), negative = inhibition, % at 10 µM | 140,000 compounds, 3.1% hits;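 active means readout at or below -70, meaning at least 70% loss of cells showing the perinucleolar compartment, a nuclear body marking cancer cells; inconclusive means readout between -30 and a set limit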;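 further: plate controls were DMSO wells for no effect and camptothecin positive control wells for full effect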
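Read-out is percentage of cells bearing a perinucleolar compartment, from automated 20x imaging of fixed, Hoechst-stained PC3M PTB-GFP cells. Cells were seeded 4 h, then exposed 16 h to compound (23 nl of library stock) in duplicate plates.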
IMPase cell inh: cell-permeable inhibitors of inositol monophosphatase (IMPase) | inhibition (IP1 accumulation), % at 46.1 µM | CHO-M1 cells, IP1 accumulation, HTRF TR-FRET ratio | AID 901 | 120,000 tested, under 10 active; active means well fitted curve in the direction sought with a large enough effect in the signal ratio, not every such curve was filed as active; inconclusive means small, poorly fitted or top-dose-only effect, or a change in a side signal; inactive means no such curve, though single readings can be large or run the other way; the % refers to the signal ratio;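 further: cells stimulated with carbachol in lithium chloride buffer; plate controls were DMSO basal wells for no effect and reference inhibitor wells for full effect; higher means more IMPase inhibition seen as more IP1 and lower FRET ratio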
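The IP-One HTRF competitive assay in carbachol-stimulated CHO-M1 cells quantifies cellular IP1. Compounds spanned up to 46 uM final, and activity is expressed as AC50 from concentration-response fits of the ratio and donor data.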
IMPase Li inh: cell-permeable IMPase inhibitors with lithium potentiation; Potency, µM (top dose mostly 59.4 µM), without a hit: at the top dose activity, negative = IMPase inhibition, usual class: inhibitors; 210,000 compounds, 0.35% hits; AID 1457; CHO-M1 cells, IP1 TR-FRET (IP-One), carbachol + lithium; active means well fitted inhibition curve with a large enough effect; inconclusive means small, poorly fitted or top-dose-only effect; inactive means no such curve, though single readings can be large or run the other way;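 further: IP1 builds up when IMPase is blocked and the TR-FRET signal falls; potency means the concentration at half of the fitted maximal effect; plate controls were basal vehicle for no effect and high inhibitor control for full effect; nearly all actives have a fitted effect of over 50% in size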
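Steps: plate 2000 CHO-M1 cells per well and culture 16–30 h; add compound and lithium; incubate 30 min, 37C; add d2-IP1 tracer and Eu cryptate anti-IP1 antibody in lysis buffer; read after 10 min at room temperature.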
An asterisk follows results filed as active; u = inconclusive; x = not tested or not shown; [ ] = dose if it differs, or a comment. Hits are enriched below; roughly 11% of the tested compounds scored in any of these assays. Unless noted, the call rests on the fitted dose curve; in most records, active means well fitted inhibition curve with a large enough effect (not every such curve was filed as active); inconclusive means small, poorly fitted or top-dose-only effect, or another doubt; inactive means no such curve, though single readings can be large or run the other way. Unless noted, on the % scale 0 is the no-effect control and ±100 the full control effect.

SMILES | ALDH1A1 inh | HPGD inh | PNC assembly inh | IMPase cell inh | IMPase Li inh
O=C(CN1CCCCC1)Nc1ccc(N2CCCCCC2)cc1 | u | x | x | x | 29%
O=C(NC1CCN(Cc2ccccc2)C1)c1ccc(Cc2nc3ccccc3[nH]2)cc1 (stereo not given) | 3% | -5% | x | x | x
Cn1nc(C(F)(F)F)c(C(=O)Nc2ccc(C(F)(F)F)cc2)c1Cl | 4% | -15% | 22 | 6 | 3%[38.3 µM]
CC(C)NC(=O)c1cc2c(s1)CCCC2 | u | 22µM* | -14 | 6 | -5%
O=C(CSc1ccc(-c2nc3ccccc3[nH]2)cn1)Nc1ccc2c(c1)OCCO2 | u | u | u | 0[1.84 µM] | 8.9µM*
CCOc1ccc2[nH]c(=O)c(CN(CCO)Cc3nnnn3CCc3ccccc3)cc2c1 | u | -18% | -85* | -3 | 7%[38.3 µM]
O=C(O)c1ccc(COc2ccccc2Cl)cc1 | -12% | 13µM* | -1 | -3 | -22%[38.3 µM]
O=C(/C=C/c1ccc(Br)o1)NCCCN1CCOCC1 | 2µM* | x | x | x | 13%
O=C(O)CCCNC(=O)/C=C/c1ccco1 | 22µM* | x | x | x | x
Cc1[nH][nH]c(=O)c1C(c1ccc(-c2ccc(Cl)c(Cl)c2)o1)c1c(C)[nH][nH]c1=O | 10µM* | u | -3 | 0 | 18%[38.3 µM]
COC(=O)c1ccc(CN2C(=O)c3ccccc3S2(=O)=O)cc1 | -9% | -9% | 21 | -1 | -8%[38.3 µM]
Cc1ccccc1OC1C(=O)N(Cc2ccc3c(c2)OCO3)C1c1sccc1C (stereo not given) | -2% | -19% | -2 | 8 | 25%[38.3 µM]
Cc1cccc(C)c1NC(=O)Cn1c(=O)n(CCCC(=O)NCc2ccco2)c(=O)c2sccc21 | u | x | -91* | 1 | x
O=C(NC(NC(=S)Nc1ccc(Cl)c(Cl)c1)C(Cl)(Cl)Cl)c1ccco1 (stereo not given) | 7.1µM* | -24% | 6 | 10 | 10%[38.3 µM]
CN(C)[C@H]1C(=O)C(C(=O)NCN2CCCC2)=C(O)[C@]2(O)C(=O)C3=C(O)c4c(O)cccc4[C@](C)(O)[C@H]3C[C@H]12 | 13%[13.5 µM] | -19% | x | x | 11%
COc1cccc(Cn2c(Oc3cccc(C)c3)nc3c2c(=O)n(C)c(=O)n3C)c1 | u | -4% | u | 12 | 32%[38.3 µM]
CC(C)(CN)CN | 7%[13.5 µM] | 0% | x | x | -7%
Cc1ccc(S(=O)(=O)Oc2ccc(/C=C(/NC(=O)c3ccccc3)C(=O)NCCCC(=O)O)cc2)cc1 | 2.8µM* | x | x | x | 9%
COc1ccc(C2=NN(CN3C(=O)C(=O)c4ccccc43)C(c3ccc(OC)cc3)C2)cc1 (stereo not given) | 0.11µM* | -23% | u | x | 6%
Cc1cccc(Nc2n[nH]c(=S)s2)c1C | 3.5µM* | 10µM* | -20 | -12 | 9%[38.3 µM]
O=c1cc(NCc2ccc3c(c2)OCO3)[nH]c(=O)n1-c1ccc(Cl)cc1 | -7% | -8% | -18 | 14 | 19%[38.3 µM]
Cc1nnc(SCC(=O)NCc2ccco2)n1-c1ccccc1 | 3% | -7% | 36 | 3 | -22%[38.3 µM]
CN(C)CC#Cc1cncc(C(=O)NNC(=O)Nc2ccc(Cl)cc2)c1 | 25µM* | x | x | x | x
COc1ccccc1-n1cnnc1SCC(=O)NCc1cccs1 | u | -22% | -6 | 12 | 21%[38.3 µM]
N#Cc1cccc(-c2ccc3ncnc(NCc4ccccc4)c3c2)c1 | u | x | x | x | 19%
SMILES | ALDH1A1 inh | HPGD inh | PNC assembly inh | IMPase cell inh | IMPase Li inh
C#CCOCCOCCOCCNc1nc(N2CCN(C(=O)[C@H](CCCCN)n3cc(C(N)[C@H](C)CC)nn3)CC2)nc(N2CCN(C(=O)[C@H](CCC(=O)O)n3cc(C(N)[C@H](C)CC)nn3)CC2)n1 (stereo not given in full) | 22µM* | x | x | x | -12%
O=C(CSc1ccc([N+](=O)[O-])cc1)NCC1CCCCC1 | 28µM* | x | x | x | -3%
CCOC(=O)CSC1=NC(=O)/C(=C/c2ccc(OC)cc2)S1 | u | 13µM* | -91* | x | 11%
CCn1cc(C(=O)NCC2CCCO2)c(=O)c2cc(S(=O)(=O)N3CCC(C)CC3)ccc21 (stereo not given) | -2% | -6% | u | 10 | -2%[38.3 µM]
COc1ccc(N=N/C(=C\O)C(=O)c2ccco2)cc1 | 7.9µM* | x | x | x | 11%
COc1ccc(CN2CCN(S(=O)(=O)c3ccc(C)cc3)CC2)cc1Br | 20µM* | -7% | u | -2 | 20%[38.3 µM]
COCCOC(=O)C1=C(C)NC(SCC(=O)NC(C)(C)C)=C(C#N)C1c1ccco1 (stereo not given) | 6% | 16µM* | u | 3 | -4%[38.3 µM]
COc1ccc(CCN2C(=O)CC(N3CCOCC3)C2=O)cc1OC (stereo not given) | u | -13% | -10 | 9 | 7%
CC(NC(=O)CSc1nnc(CC(=O)Nc2ccc(Cl)c(Cl)c2)n1C)c1ccccc1 (stereo not given) | u | 28µM* | -12 | -11 | -3%[38.3 µM]
O=C(CSc1nc2ccccc2s1)NC(=O)NCc1ccco1 | 32µM* | 25µM* | -26 | 4 | u
COc1ccc(CNc2ncncc2-c2cccc(NS(C)(=O)=O)c2)c(OC)c1 | 9% | x | x | x | -6%

Screening data (PubChem BioAssay)
